Source: PubChem BioAssay
This is a sample that favours compounds with a hit; in the whole collection about 3.9% have one here.
BoNT F protease: inhibitors of Botulinum neurotoxin F light chain protease | AID 588497 | inhibition, % at 10 µM | Multiplex microsphere protease cleavage assay, flow cytometry | 360,000 tested, 0.22% active; in the data active = inhibition above about 35%, passing the limit was not always enough; inconclusive = no clear call, values can overlap the other calls
Autofluor counter: compound fluorescence in toxin protease inhibitor counterscreen. compound autofluorescence counterscreen, microsphere flow cytometry; active compounds read high. fluorescence intensity (no concentration beside the values). 360,000 tested, 3.1% active; in the data active = fluorescence intensity above about 16000; inconclusive = no clear call, values can overlap the other calls
Anthrax LF inh2: anthrax lethal factor protease inhibition | P15917 | multiplex microsphere protease cleavage assay, LF | inhibition, % at 10 µM | 360,000 tested, 0.12% active
CCHFV vOTU inh: CCHFV vOTU protease inhibition | Pep-AMC fluorescence | 370,000 tested, 0.55% active | inhibition, % at 11.5 µM; in the data active = inhibition above about 30%
BoNT-A LC inh2: BoNT A light chain protease inhibition | 360,000 tested, 0.17% active | multiplex microsphere protease substrate cleavage, flow cytometry | inhibition, % at 10 µM | AID 588499
3CLpro inhibitor: SARS-CoV 3CLpro protease inhibition; 290,000 tested, 0.14% active; inhibition, % at 6 µM; recombinant SARS-CoV 3CLpro, quenched FRET peptide cleavage; AID 1706; in the data active = inhibition above about 12%
Hits are given with their value; n = inactive; u = inconclusive; x = not tested or not shown. Cut-off read from the data, not from the text of the source, unless noted: active = inhibition above about 30%; inconclusive = no clear call, values can overlap the other calls; inactive = below that.

SMILES	BoNT F protease	Autofluor counter	Anthrax LF inh2	CCHFV vOTU inh	BoNT-A LC inh2	3CLpro inhibitor
CC(C)(C)OC(=O)N[C@H]1C=C[C@@H](CC(=O)OCC(F)(F)F)C1	x	x	x	n	x	x
CCOC(=O)C1=C(CC)OC(N)=C(C#N)C1c1cc(OC)ccc1OC (stereo not given)	n	21578	n	n	u	n
COc1ccc(C2CC(c3cccs3)=NN2S(C)(=O)=O)cc1OC (stereo not given)	n	n	n	n	n	n
O=C(OCc1cn(Cc2c(F)cccc2F)nn1)N1CCCC1	x	x	x	n	x	x
N#Cc1ccsc1NC(=O)CSc1ncn[nH]1	n	22762	n	n	n	n
COC(=O)NNC(=O)c1ccccc1C	n	22876	n	n	u	n
O=C(CN1C(=O)NC2(CCc3ccccc32)C1=O)NCCc1ccccc1 (stereo not given)	n	n	n	n	n	x
COCCNC(=O)Nc1ccc2nc(-c3cccs3)c(-c3cccs3)nc2c1	42	n	57	n	132	n
NC(=O)C1(C(N)=O)OC1c1ccc(Cl)c(Cl)c1 (stereo not given)	n	n	n	n	n	n
O=c1[nH]c2ccc(Cl)cc2c(-c2ccccc2)c1N1CCN(CCO)CC1	n	20528	n	n	u	n
C/C(Cc1ccccc1)=N\NC(=O)CNC(=O)Cc1ccccc1	n	n	n	n	n	n
C=CCn1c(Cc2cccs2)nnc1SCC(=O)c1ccc2ccccc2c1	n	23327	n	n	u	n
CC(CC(=O)c1ccc(F)cc1)N1CCN(c2ccccc2)CC1 (stereo not given)	n	n	n	n	n	x
CCC(NC(=O)C(C)NC)C(=O)N1CCCC1C(=O)NC1CCCc2ccccc21 (stereo not given)	n	n	n	n	n	x
CCOC(=O)c1ccc(NS(=O)(=O)c2cc(-c3nnnn3CC)ccc2OC)cc1	n	19076	n	n	u	n
Cc1occc1C(=O)N1CCN(C(c2ccccc2)c2ccccc2)CC1	n	22960	n	n	n	n
CCCS(=O)(=O)Nc1cc(C(F)(F)F)ccc1OCCOC	n	24565	n	n	n	n
CCOC(=O)N1CCN(C(=O)C[C@@H]2C[C@@]3(C(=O)OCC)CCC=C3N(Cc3cccc4ccccc34)C2=O)CC1	n	n	n	n	n	x
COc1cc2cc(C(c3nnnn3C3CCCC3)N3CCc4ccccc43)c(=O)[nH]c2cc1OC (stereo not given)	n	19430	n	x	n	n
COC(=O)C1=C[C@@H]([C@@H](C)[C@H](OC)c2ccccc2Br)[C@@H]2OCCC[C@H]12	x	x	x	n	x	x
CCn1cnc2cc(NCc3cccc(OC)c3O)ccc21	n	n	n	n	n	n
CCOc1cc(C(=O)NCc2ccc(-c3nc4ccccc4o3)cc2)cc(OCC)c1OCC	n	16439	n	n	n	n
CC(C)(C)NC(=O)c1ccnc(C(C)(C)C)c1	n	17617	n	n	n	n
CCOC(=O)CSc1nc2c(c(-c3ccc(C)o3)c1C#N)CCCC2	n	23315	n	n	n	n
CCCCn1c(N)c(-c2nc3ccccc3s2)c2c([N+](=O)[O-])nn(CC)c(=O)c21	n	n	n	n	n	n
SMILES	BoNT F protease	Autofluor counter	Anthrax LF inh2	CCHFV vOTU inh	BoNT-A LC inh2	3CLpro inhibitor
COc1cc(-c2nc(-c3ccccc3)c(-c3cccs3)[nH]2)cc(OC)c1O	n	24448	n	n	n	n
COC(=O)c1sc(N)nc1CCNC(=O)OC(C)(C)C	x	x	x	n	x	x
O=C(Cn1nnc(-c2ccc(N3CCOCC3)cc2)n1)N1CCOCC1	x	x	x	x	x	n
Cc1ccc(S(=O)(=O)N(C)c2nonc2C)cc1	n	19642	n	n	n	n
CCOC(=O)C1=C(c2ccccc2)N=c2sc(=Cc3cc(OC)c(OC)c(OC)c3)c(=O)n2C1c1cccs1 (stereo not given)	n	n	36.7	n	32.4	x
FC(F)(F)c1cc(Oc2ccccc2Cl)nc(-c2ccccn2)n1	n	21573	n	n	n	n
COc1ccc(C(=O)Nn2c(C3CCC3)nc3ccccc3c2=O)c(OC)c1	n	18494	n	n	n	n
COC(=O)CSc1nc(C)cc(C)n1	n	n	n	n	n	n
CC(C)n1nnnc1C1c2ccccc2C(=O)N1Cc1ccc(F)cc1 (stereo not given)	n	n	n	n	n	x
Cc1ccc(C(=O)NCc2ccc3c(c2)OCO3)cc1S(=O)(=O)N1CCOCC1	n	n	n	n	n	n
